Source: the supplement of paper PMC10338343
± gives the standard deviation.

Tests used:
[1] = test system: MILI (PIWIL2) piRISC loaded with L1MC piRNA (26 nt); assay: pre-steady-state target cleavage rate (min^-1); guide: L1MC piRNA 5'p-UAACUAAAUACUAUGCAAGCUGUAGG; higher = faster piRNA-guided slicing of the target
Summary of the method: (§1)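 The method was Cleave-'n-Seq, in which uncleaved targets from a transcribed, DNA-blocked target RNA library were sequenced after exposure to active affinity-purified piRISC carrying one synthetic guide, with or without GTSF1 partner protein. Reactions contained 0.1 nM library, 1 nM piRISC and, where present, 500 nM GTSF1 in HEPES–potassium acetate buffer at 33 °C for 0–8 or 0–960 min. Reads were normalised to depth and to weakly complementary targets, three trials were pooled, and k3 was capped at 0.0001 min^-1. The pre-steady-state cleavage rate came from a burst-and-steady-state fit.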

[2] = test system: EfPiwi piRISC loaded with L1MC piRNA (26 nt); assay: pre-steady-state target cleavage rate (min^-1); auxiliary factor: 500 nM Ephydatia muelleri Gtsf1; guide: L1MC piRNA 5'p-UAACUAAAUACUAUGCAAGCUGUAGG; MIWI and MILI are mouse PIWI proteins and EfPiwi is from a freshwater sponge; tags in brackets are library labels; higher = faster piRNA-guided slicing of the target
Summary of the method: as §1

[3] = auxiliary factor: 500 nM mouse GTSF1
[4] = auxiliary factor: none (no GTSF1)

Row | Sequence | pre-steady-state target cleavage rate [1, 3] | pre-steady-state target cleavage rate [1, 4] | pre-steady-state target cleavage rate [2]
1 | UCCUGGAUGUCCUGCAUAGUAUUUAGUUA | 0.094 ± 0.013 | 0.00628 ± 0.0019 | 0.00358 ± 0.0026
2 | UCCUGGAUGACCUUGGAUAGUAUUUAGUUA | 0.14 ± 0.013 | 0.00594 ± 0.0024 | 0.00325 ± 0.0032
3 | UCCUGGUACAGCUUGCAUAGUAAUUAGUUA | 0.317 ± 0.034 | 0.00595 ± 0.0029 | 0.00654 ± 0.0025
4 | UCCUCCUACAGCUUUCAUAGUAUUUAGUUA | 0.213 ± 0.017 | 0.00664 ± 0.002 | 0.00691 ± 0.0022
5 | UCCUGGAUCAGCAUGCAUAGUAUUAAGUUA | 0.24 ± 0.012 | 0.00634 ± 0.0023 | 0.00392 ± 0.002
6 | UCCUCCUACAGCAUGCAUAGUAUUAAGUUA | 0.2 ± 0.023 | 0.00348 ± 0.0026 | 0.00654 ± 0.0033
7 | UCCUGGAACAGGUUGCAUAGUAUUUUGUUA | 0.132 ± 0.018 | 0.00924 ± 0.0022 | 0.00366 ± 0.0015
8 | UCCUCCUACAGCUUGCUAAGUAUUUAGUUA | 0.17 ± 0.012 | 0.00586 ± 0.0019 | 0.00593 ± 0.0039
9 | UCCUGCUACAGCUUGAAUAGUAUUUAGUUA | 0.22 ± 0.013 | 0.00812 ± 0.002 | 0.0179 ± 0.0045
10 | UCCUGCUACAGCUGUGCAUAGUAUUUAGUUA | 0.263 ± 0.025 | 0.0081 ± 0.0032 | 0.00927 ± 0.0026
11 | UCCUGGUACAGGCUUGCAUAGUAUUUAGUUA | 0.203 ± 0.026 | 0.0131 ± 0.0043 | 0.00759 ± 0.0028
12 | UCCUACUACAGCUUGCAUAGUAUUUAGUUA | 0.294 ± 0.02 | 0.00883 ± 0.0027 | 0.0579 ± 0.018
13 | UCCUCCCUACAGCUUGCAUAGUAUUUAGUUA | 0.303 ± 0.02 | 0.0107 ± 0.0027 | 0.0606 ± 0.017
14 | UCCUCCUAGUGCUUGCAUAGUAUUUAGUUA | 0.164 ± 0.018 | 0.00418 ± 0.0018 | 0.00928 ± 0.0031
15 | UCCUGGUACAGGAUGCAUAGUAUUUAGUUA | 0.215 ± 0.021 | 0.0111 ± 0.0037 | 0.00598 ± 0.003
16 | UCCUGCUACAGCUUGCAUAGUUAUUUAGUUA | 0.0195 ± 0.0087 | 0.00428 ± 0.0024 | 0.00578 ± 0.0032
17 | UCCUGCAACAGCUUGCAUACUAUUUAGUUA | 0.083 ± 0.011 | 0.00386 ± 0.002 | 0.0112 ± 0.0029
18 | UCCUGGAUGUGCCUUGCAUAGUAUUUAGUUA | 0.111 ± 0.022 | 0.00996 ± 0.0032 | 0.0886 ± 0.031
19 | UCCUGGAUCGAGCUUGCAUAGUAUUUAGUUA | 0.201 ± 0.016 | 0.0122 ± 0.0026 | 0.0315 ± 0.0069
20 | UCCUCCUACAGCUUGCAUAGUGAUUUAGUUA | 0.0192 ± 0.0061 | 0.00528 ± 0.0024 | 0.00415 ± 0.0025
21 | UCCUGGUACAGCUUUGCAUAGUAUUUAGUUA | 0.185 ± 0.018 | 0.0164 ± 0.0048 | 0.00974 ± 0.0035
22 | UCCUCCUACAGCUUGCAUAGUAUUUAGUUA [g2:g26:cont:t1A] | 0.344 ± 0.02 | 0.0103 ± 0.003 | 0.121 ± 0.034
23 | UCCUGCUACAGCUUGGAUAGUUUUUAGUUA | 0.0668 ± 0.012 | 0.00289 ± 0.0027 | 0.0172 ± 0.0039
24 | UCCUGGAACAGCUUGCUUAGUAUUUAGUUA | 0.264 ± 0.01 | 0.00723 ± 0.0021 | 0.0181 ± 0.005
25 | UCCUCCUACAGCGUUGCAUAGUAUUUAGUUA | 0.296 ± 0.021 | 0.0063 ± 0.0021 | 0.0299 ± 0.009
26 | UCCUGGUGCAGCUUGCAUAGUAUUUAGUUA | 0.287 ± 0.017 | 0.0103 ± 0.0029 | 0.0864 ± 0.018

Row | Sequence | pre-steady-state target cleavage rate [1, 3] | pre-steady-state target cleavage rate [1, 4] | pre-steady-state target cleavage rate [2]
27 | UCCUGGUACAGCUUGCAUAGUAUUUAGUCA | 0.159 ± 0.032 | 0.00633 ± 0.0029 | 0.00545 ± 0.0021
28 | UCCUGGAUGUCCUUGCAUAGUAUUAAGUUA | 0.116 ± 0.019 | 0.00289 ± 0.0026 | 0.00404 ± 0.0034
29 | UCCUGCUACAGCUUGUCAUAGUAUUUAGUUA | 0.211 ± 0.021 | 0.00341 ± 0.0028 | 0.0131 ± 0.0037
30 | UCCUGGAUCAGCUUGCAUAGUAAUAAGUUA | 0.189 ± 0.019 | 0.00409 ± 0.0028 | 0.00234 ± 0.0018
31 | UCCUGCUACAGCUUGCAUCGUAUUUAGUUA | 0.168 ± 0.022 | 0.006 ± 0.0019 | 0.0091 ± 0.0022
32 | UCCUGGAUGUCCUUGCAUAGUUUUUAGUUA | 0.0125 ± 0.0057 | 0.00594 ± 0.0021 | 0.00455 ± 0.003
33 | UCCUGGAUGUCCUUCGCAUAGUAUUUAGUUA | 0.0676 ± 0.015 | 0.00538 ± 0.0022 | 0.01 ± 0.0052
34 | UCCUGCUAGUGCUUGCAUAGUAUUUAGUUA | 0.0937 ± 0.017 | 0.00303 ± 0.0022 | 0.00363 ± 0.0014
35 | UCCUGGUACACCUUGCUUAGUAUUUAGUUA | 0.134 ± 0.024 | 0.0117 ± 0.0037 | 0.00384 ± 0.0027
36 | UCCUGGAACACGUUGCAUAGUAUUUAGUUA | 0.193 ± 0.014 | 0.01 ± 0.0027 | 0.0172 ± 0.0053
37 | UCCUGGAUGAGCGUGCAUAGUAUUUAGUUA | 0.186 ± 0.018 | 0.0113 ± 0.003 | 0.0239 ± 0.0062
38 | UCCUGGAUGUGGUAGCAUAGUAUUUAGUUA | 0.0258 ± 0.011 | 0.00767 ± 0.0031 | 0.00356 ± 0.0033
39 | UCCUCCUACACCUUGCAAAGUAUUUAGUUA | 0.118 ± 0.015 | 0.00739 ± 0.0022 | 0.0172 ± 0.007
40 | UCCUGGAUGUCCUUGCAUAGUAUGUUAGUUA | 0.0434 ± 0.0088 | 0.00471 ± 0.0025 | 0.00355 ± 0.0035
41 | UCCUGCUACAGCUUGCAUAGUACUUUAGUUA | 0.194 ± 0.025 | 0.00825 ± 0.0022 | 0.00465 ± 0.0015
42 | UCCUGGAUGUCGUUGCAUAGUAGUUUAGUUA | 0.0297 ± 0.0098 | 0.0066 ± 0.0025 | 0.0087 ± 0.005
43 | UCCUGGUACAGGUUGCAUACUAUUUAGUUA | 0.111 ± 0.033 | 0.00543 ± 0.0028 | 0.00258 ± 0.002
44 | UCCUGGUAGAGCUAGCAUAGUAUUUAGUUA | 0.216 ± 0.019 | 0.00986 ± 0.0028 | 0.00968 ± 0.0033
45 | UCCUGGAUGAGCAUGCAUAGUAUUUAGUAA | 0.21 ± 0.024 | 0.00494 ± 0.0024 | 0.00596 ± 0.0037
46 | UCCUGGUUCAGCUUGCAUAGUAUUUAGUAA | 0.144 ± 0.028 | 0.00573 ± 0.0029 | 0.00696 ± 0.0035
47 | UCCUCCUACAGCUUGCAUAGUAUUUAUUUA | 0.142 ± 0.019 | 0.00314 ± 0.0027 | 0.143 ± 0.053
48 | UCCUCGUACAGCAUGCAUAGUAUUUAGUUA | 0.262 ± 0.015 | 0.0102 ± 0.0022 | 0.0515 ± 0.013
49 | UCCUGGAACAGCUUGCUAAGUAUUUAGUUA | 0.129 ± 0.015 | 0.00361 ± 0.0028 | 0.00374 ± 0.0032
50 | UCCUGGUUGUGCUUGCAUAGUAUUUAGUAA | 0.0938 ± 0.02 | 0.00427 ± 0.0031 | 0.00401 ± 0.0038
51 | UCCUGCUACAGCUUGCAUAGUAUUAUAGUUA | 0.189 ± 0.021 | 0.00585 ± 0.0024 | 0.0103 ± 0.0037
